The source of these data is PubChem BioAssay (NCATS).

Assay in all cases: qHTS profiling for inhibitors of Plasmodium falciparum proliferation (AID 504749); also: nearly all actives have a fitted effect of over 60% in size
Details in all cases: P. falciparum in erythrocytes, SYBR Green DNA, 72 h; series mostly up to 28.7 µM
On the technique in general: Quantitative high-throughput screening tests each substance at several concentrations.

Assay [1] has as its system CP335. An outline of the steps: (§1)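 Readout was DNA-dye fluorescence from lysed cultures, ex 485/em 535 nm. Parasitized red cells had grown 72 h with compound; data scaled between 0.29 uM artemisinin and DMSO wells and corrected using vehicle-only plates.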
For assay [2], the system named is DFO2036. The essentials:
as §1

The subject of assay [3] is DIV14. An outline of the steps: as §1
The subject of assay [4] is DIV17. The essentials: as §1
Assay [5] has as its system DIV30. The essentials:
as §1

For assay [6], the system named is Dd2. An outline of the steps: as §1
In assay [7] the test system is ECU. An outline of the steps: as §1
Assay [8] has as its system FAB9. The essentials:
as §1

For assay [9], the system named is GB4. An outline of the steps: as §1
Assay [10] has as its system HB3. The essentials: as §1

Structures are written as SMILES. Inconclusive results are not listed. The source made the active and inactive calls. Calls follow the shape of the dose curve; as a rule, active = well fitted inhibition curve with a large enough effect; inconclusive = small, poorly fitted or top-dose-only effect; inactive = flat fitted curve, though single readings scatter.
Potency is read from the fitted curve at half-maximal effect.

On to `Cc1c(C(=O)NCCO)[n+](=O)c2ccccc2n1[O-]`, for which the Potency result in [1], in assay [2], in assay [3], in assay [4], in [6] and in [7] was “inactive” throughout. Further, the Potency result in assay [8], in [9] and in assay [10] was “inactive” each time. Also, in assay [5], the call was inactive.

With `CCN(CC)S(=O)(=O)c1ccc(C(=O)O)cc1`, the Potency entry in assay [1], in assay [2], in assay [3], in assay [4], in assay [6] and in [7] was “inactive” throughout. For the same compound, the Potency result in assay [8], in [9] and in assay [10] was “inactive” each time. In addition, in assay [5], the compound was classed as inactive.

For `Cc1c(C)c2c(c(C)c1OC(=O)c1cccnc1)CC[C@@](C)(CCC[C@H](C)CCC[C@H](C)CCCC(C)C)O2`, the Potency entry in assay [1], in assay [2], in assay [3], in assay [4], in assay [6] and in assay [7] was “inactive” throughout. The Potency result in assay [8], in assay [9] and in assay [10] was “inactive” in each case. Besides, in assay [5], the compound was classed as inactive.

For the compound `NCC1CCC(C(=O)Oc2ccc(CCC(=O)O)cc2)CC1` (centres undefined), the Potency entry in assay [1], in assay [2], in [3], in assay [4], in assay [6] and in assay [7] was “inactive” each time. Moreover, the Potency result in [8], in assay [9] and in assay [10] was “inactive” each time. In addition, the outcome in [5] was inactive.

For the compound `CCCCCCCC(=O)OCC(COC(=O)CCCCCCC)OC(=O)CCCCCCC`, the Potency result in assay [1], in assay [2], in [3], in [4], in assay [6] and in assay [7] was “inactive” each time. Moreover, the Potency entry in [8], in assay [9] and in [10] was “inactive” each time. Moreover, the compound was classed as inactive in assay [5].

Take `CCCCCCCC(=O)OCC(O)CO` (centres undefined): the Potency result in [1], in [2], in [3], in assay [4], in assay [6] and in [7] was “inactive” in each case. Also, the Potency result in assay [8], in [9] and in assay [10] was “inactive” each time. Also, in assay [5], the result was inactive.

Consider `COc1ccc(Cc2cnc(N)nc2N)cc1OC`, for which the Potency result in [1], in assay [2], in assay [3], in assay [4] and in [6] was “inactive” in each case. Moreover, the compound was classed as inactive in assay [5]. The Potency was 3.98 µM (active) in assay [7], 7.94 µM (active) in assay [8] and 2.39 µM (active) in assay [9].

In the case of `O=C(O)c1ccc(OCCCOc2ccc(C(=O)O)cc2)cc1`, the Potency result in assay [1], in assay [2], in assay [3], in [4], in [6] and in assay [7] was “inactive” in each case. Also, the Potency result in [8], in [9] and in assay [10] was “inactive” each time. The compound was called inactive in [5].

Consider `O=C(O)CNC(=O)c1ccccc1I`, for which the Potency result in [1], in [2], in [3], in assay [4], in assay [6] and in assay [7] was “inactive” each time. Also, the Potency result in [8], in assay [9] and in assay [10] was “inactive” each time. Moreover, in assay [5], the call was inactive.

For the compound `Cc1c(Cn2ccnc2)c2ccccc2n1CCC(=O)O`, the Potency entry in [1], in assay [2], in [3], in assay [4], in assay [6] and in assay [7] was “inactive” in each case. Further, the Potency result in [8], in assay [9] and in assay [10] was “inactive” in each case. Also, in assay [5], the compound was classed as inactive.

Turning to `NS(=O)(=O)c1ccc(C(=O)O)cc1`, the Potency entry in [1], in assay [2], in assay [3], in [4], in assay [6] and in assay [7] was “inactive” throughout. Besides, the Potency result in assay [8], in [9] and in [10] was “inactive” throughout. Further, in [5], the compound was classed as inactive.

In the case of `CNCc1ccccc1`, the Potency entry in [1], in assay [2], in assay [3], in assay [4], in assay [6] and in assay [7] was “inactive” each time. The Potency entry in assay [8], in [9] and in assay [10] was “inactive” in each case. Moreover, in assay [5], the compound was classed as inactive.

On to `CC(C)CCCC(C)CCCC(C)CCCCC(C)CCCC(C)CCCC(C)C` (centres undefined), for which the Potency entry in assay [1], in [2], in assay [3], in [4], in assay [6] and in assay [7] was “inactive” throughout. In addition, the Potency result in assay [8], in [9] and in assay [10] was “inactive” throughout. The compound was classed as inactive in assay [5].

Regarding `Nc1ccc(S(=O)(=O)c2ccc(N)cc2)cc1`, the Potency result in assay [1], in assay [2], in assay [3], in [4], in assay [6] and in [7] was “inactive” in each case. Also, the Potency entry in assay [8], in assay [9] and in assay [10] was “inactive” throughout. The outcome in [5] was inactive.

With `C[C@@H]1CCC[C@H](C)N1`, the Potency entry in [1], in [2], in assay [3], in [4], in [6] and in [7] was “inactive” throughout. The Potency result in [8], in assay [9] and in assay [10] was “inactive” in each case. Further, the compound was classed as inactive in [5].

With `CC(C(=O)O)c1ccc2c(c1)Cc1cccnc1O2` (centres undefined), the Potency entry in assay [1], in assay [2], in assay [3], in assay [4], in assay [6] and in [7] was “inactive” each time. The Potency result in [8], in assay [9] and in [10] was “inactive” throughout. Besides, the result in assay [5] was inactive.

On to `CCCC(O)C(CC)CO` (centres undefined), for which the Potency result in [1], in assay [2], in assay [3], in assay [4], in [6] and in assay [7] was “inactive” in each case. Also, the Potency result in [8], in assay [9] and in [10] was “inactive” throughout. Moreover, the result in assay [5] was inactive.

Turning to `CC(=O)Oc1cccc(C)c1`, the Potency result in assay [1], in assay [2], in assay [3], in assay [4], in [6] and in assay [7] was “inactive” throughout. Further, the Potency result in assay [8], in assay [9] and in assay [10] was “inactive” throughout. Also, in assay [5], the outcome was inactive.

For `O=C(OOC(=O)c1ccccc1)c1ccccc1`, the Potency result in assay [1], in assay [2], in assay [3], in [4], in [6] and in assay [7] was “inactive” in each case. For the same compound, the Potency result in assay [8], in [9] and in [10] was “inactive” throughout. Further, in [5], the call was inactive.

As for `CC1CC(OC(=O)c2ccccc2O)CC(C)(C)C1` (centres undefined), the Potency entry in assay [1], in assay [2], in [3], in [4], in [6] and in [7] was “inactive” each time. The Potency entry in [8], in assay [9] and in [10] was “inactive” throughout. Further, in assay [5], the outcome was inactive.

Regarding `CC(CSC(=O)c1ccccc1)C(=O)N1C[C@@H](Sc2ccccc2)C[C@H]1C(=O)O` (some centres undefined), the Potency entry in [1], in assay [2], in assay [3], in assay [4], in [6] and in [7] was “inactive” each time. The Potency entry in assay [8], in assay [9] and in assay [10] was “inactive” each time. Also, the outcome in assay [5] was inactive.

`O=C(O)COC(=O)Cc1ccccc1Nc1c(Cl)cccc1Cl`: the Potency entry in assay [1], in assay [2], in [3], in assay [4], in [6] and in [7] was “inactive” in each case. Also, the Potency result in assay [8], in assay [9] and in assay [10] was “inactive” in each case. Besides, the compound was classed as inactive in [5].

With `COc1ccc(O)cc1`, the Potency result in assay [1], in assay [2], in assay [3], in assay [4], in assay [6] and in [7] was “inactive” throughout. Moreover, the Potency result in assay [8], in assay [9] and in assay [10] was “inactive” in each case. Also, the compound was classed as inactive in [5].

Consider `COC(=O)c1ccc(O)cc1`, for which the Potency result in assay [1], in assay [2], in assay [3], in assay [4], in assay [6] and in assay [7] was “inactive” throughout. Also, the Potency entry in assay [8], in assay [9] and in [10] was “inactive” in each case. Besides, the compound was classed as inactive in [5].

Regarding `CCOc1cc(NC(C)=O)ccc1C(=O)OC`, the Potency result in assay [1], in assay [2], in assay [3], in assay [4], in [6] and in assay [7] was “inactive” throughout. The Potency entry in [8], in assay [9] and in [10] was “inactive” in each case. In addition, the call in [5] was inactive.
